# Data reported in ChEMBL document CHEMBL2218924, “A broad activity screen in support of a chemogenomic map for kinase signalling research and drug discovery” (Biochem J, 2013).
# Legend:
# [1] = molecular target: Death-associated protein kinase 1 (Homo sapiens) (UniProt P53355); settings: at 10 µM
# [2] = molecular target: Death-associated protein kinase 2 (Homo sapiens) (UniProt Q9UIK4); settings: at 1 µM
# [3] = molecular target: Death-associated protein kinase 2 (Homo sapiens) (UniProt Q9UIK4); settings: at 10 µM
# [4] = molecular target: T1, Serine/threonine-protein kinase DCLK2 (Homo sapiens) (UniProt Q8N568); settings: at 10 µM
# T1 sequence (whole entry): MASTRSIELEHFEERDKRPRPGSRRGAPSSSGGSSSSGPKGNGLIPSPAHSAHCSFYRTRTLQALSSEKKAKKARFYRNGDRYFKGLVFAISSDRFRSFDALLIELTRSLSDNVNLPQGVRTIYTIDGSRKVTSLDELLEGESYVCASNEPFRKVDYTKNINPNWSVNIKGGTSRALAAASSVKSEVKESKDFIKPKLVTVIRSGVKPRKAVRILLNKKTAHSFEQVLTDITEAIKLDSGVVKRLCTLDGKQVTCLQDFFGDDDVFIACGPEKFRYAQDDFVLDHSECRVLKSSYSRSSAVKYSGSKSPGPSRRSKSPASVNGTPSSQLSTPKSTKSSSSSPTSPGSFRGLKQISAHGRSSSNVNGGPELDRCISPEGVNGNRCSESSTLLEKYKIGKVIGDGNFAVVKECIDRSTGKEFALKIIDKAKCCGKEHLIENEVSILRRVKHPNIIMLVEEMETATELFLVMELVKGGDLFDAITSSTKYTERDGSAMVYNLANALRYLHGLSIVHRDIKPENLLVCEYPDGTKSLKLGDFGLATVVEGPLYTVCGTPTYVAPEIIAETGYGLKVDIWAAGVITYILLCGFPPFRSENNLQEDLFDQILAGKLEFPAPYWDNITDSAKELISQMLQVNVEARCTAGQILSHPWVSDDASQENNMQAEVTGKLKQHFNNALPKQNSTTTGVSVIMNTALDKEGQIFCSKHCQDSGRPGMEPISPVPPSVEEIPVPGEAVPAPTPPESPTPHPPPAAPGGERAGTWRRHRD
# [5] = molecular target: T2, Myotonin-protein kinase (Homo sapiens) (UniProt Q09013); settings: at 1 µM
# T2 sequence (whole entry): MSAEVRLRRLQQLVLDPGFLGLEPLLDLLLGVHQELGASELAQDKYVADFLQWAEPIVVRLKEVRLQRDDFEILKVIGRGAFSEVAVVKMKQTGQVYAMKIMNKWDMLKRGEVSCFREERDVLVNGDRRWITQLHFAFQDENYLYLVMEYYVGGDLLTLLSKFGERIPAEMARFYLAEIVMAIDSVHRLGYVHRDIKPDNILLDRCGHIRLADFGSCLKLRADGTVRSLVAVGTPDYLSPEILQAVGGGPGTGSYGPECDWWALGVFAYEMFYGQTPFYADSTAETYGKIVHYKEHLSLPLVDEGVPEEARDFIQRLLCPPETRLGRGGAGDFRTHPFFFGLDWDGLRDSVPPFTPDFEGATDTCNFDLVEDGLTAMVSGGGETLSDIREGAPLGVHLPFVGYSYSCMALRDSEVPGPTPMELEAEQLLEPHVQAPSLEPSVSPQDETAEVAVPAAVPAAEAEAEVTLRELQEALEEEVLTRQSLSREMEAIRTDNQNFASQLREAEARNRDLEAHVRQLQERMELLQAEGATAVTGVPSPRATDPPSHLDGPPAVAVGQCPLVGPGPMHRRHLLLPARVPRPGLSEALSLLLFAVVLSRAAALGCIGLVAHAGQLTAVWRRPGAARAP
# [6] = molecular target: T2, Myotonin-protein kinase (Homo sapiens); settings: at 10 µM
# [7] = molecular target: T3, Serine/threonine-protein kinase 17A (Homo sapiens) (UniProt Q9UEE5); settings: at 1 µM
# T3 sequence (whole entry): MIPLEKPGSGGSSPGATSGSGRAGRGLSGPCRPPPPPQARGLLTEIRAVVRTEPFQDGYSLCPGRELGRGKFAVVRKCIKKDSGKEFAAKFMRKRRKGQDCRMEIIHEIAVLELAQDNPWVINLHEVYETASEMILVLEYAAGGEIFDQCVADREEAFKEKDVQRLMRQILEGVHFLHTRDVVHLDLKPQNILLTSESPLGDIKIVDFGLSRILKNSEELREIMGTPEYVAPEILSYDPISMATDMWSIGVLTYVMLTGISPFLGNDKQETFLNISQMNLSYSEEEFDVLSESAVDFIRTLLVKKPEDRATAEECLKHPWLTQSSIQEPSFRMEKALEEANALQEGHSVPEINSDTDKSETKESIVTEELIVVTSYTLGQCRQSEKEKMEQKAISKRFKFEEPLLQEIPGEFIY
# [8] = molecular target: T1, Serine/threonine-protein kinase DCLK2 (Homo sapiens); settings: at 1 µM
# [9] = molecular target: T4, Discoidin domain-containing receptor 2 (Homo sapiens) (UniProt Q16832); settings: at 1 µM
# T4 sequence (whole entry): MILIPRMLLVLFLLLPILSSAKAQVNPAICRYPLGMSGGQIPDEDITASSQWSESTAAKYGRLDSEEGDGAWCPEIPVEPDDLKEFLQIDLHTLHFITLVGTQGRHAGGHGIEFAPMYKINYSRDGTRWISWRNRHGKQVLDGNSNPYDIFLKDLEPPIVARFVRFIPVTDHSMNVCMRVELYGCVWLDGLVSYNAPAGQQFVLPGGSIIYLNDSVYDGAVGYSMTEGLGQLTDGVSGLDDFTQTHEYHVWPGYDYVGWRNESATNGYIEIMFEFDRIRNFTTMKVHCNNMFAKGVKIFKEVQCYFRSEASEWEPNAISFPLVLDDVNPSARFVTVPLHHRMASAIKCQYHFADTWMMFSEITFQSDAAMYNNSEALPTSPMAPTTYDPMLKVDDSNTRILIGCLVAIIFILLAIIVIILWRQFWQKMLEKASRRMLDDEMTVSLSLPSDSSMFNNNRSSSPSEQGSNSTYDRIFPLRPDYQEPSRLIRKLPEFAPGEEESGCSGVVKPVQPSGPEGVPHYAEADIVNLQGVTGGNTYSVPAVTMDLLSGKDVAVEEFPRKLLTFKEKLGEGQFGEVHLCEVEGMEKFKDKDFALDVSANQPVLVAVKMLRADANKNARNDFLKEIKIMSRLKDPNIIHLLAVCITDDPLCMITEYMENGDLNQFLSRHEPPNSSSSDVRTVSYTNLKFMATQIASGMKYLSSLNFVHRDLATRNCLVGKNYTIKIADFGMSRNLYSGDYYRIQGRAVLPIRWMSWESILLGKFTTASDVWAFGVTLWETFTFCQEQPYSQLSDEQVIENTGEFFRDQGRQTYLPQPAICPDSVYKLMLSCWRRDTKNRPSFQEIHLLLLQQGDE
# [10] = molecular target: T4, Discoidin domain-containing receptor 2 (Homo sapiens); settings: at 10 µM
# Sequence of Death-associated protein kinase 2 (Homo sapiens) (Q9UIK4 whole entry, looked up): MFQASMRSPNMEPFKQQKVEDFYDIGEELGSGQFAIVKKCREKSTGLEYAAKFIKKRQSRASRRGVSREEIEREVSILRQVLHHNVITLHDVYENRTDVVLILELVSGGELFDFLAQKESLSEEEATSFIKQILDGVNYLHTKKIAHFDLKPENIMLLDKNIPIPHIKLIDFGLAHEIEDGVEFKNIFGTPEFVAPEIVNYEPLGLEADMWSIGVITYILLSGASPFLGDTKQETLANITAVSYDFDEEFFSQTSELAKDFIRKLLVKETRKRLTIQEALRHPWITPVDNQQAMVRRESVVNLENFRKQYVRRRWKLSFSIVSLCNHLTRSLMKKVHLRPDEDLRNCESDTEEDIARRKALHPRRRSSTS
# Sequence of Death-associated protein kinase 1 (Homo sapiens) (P53355 whole entry, looked up): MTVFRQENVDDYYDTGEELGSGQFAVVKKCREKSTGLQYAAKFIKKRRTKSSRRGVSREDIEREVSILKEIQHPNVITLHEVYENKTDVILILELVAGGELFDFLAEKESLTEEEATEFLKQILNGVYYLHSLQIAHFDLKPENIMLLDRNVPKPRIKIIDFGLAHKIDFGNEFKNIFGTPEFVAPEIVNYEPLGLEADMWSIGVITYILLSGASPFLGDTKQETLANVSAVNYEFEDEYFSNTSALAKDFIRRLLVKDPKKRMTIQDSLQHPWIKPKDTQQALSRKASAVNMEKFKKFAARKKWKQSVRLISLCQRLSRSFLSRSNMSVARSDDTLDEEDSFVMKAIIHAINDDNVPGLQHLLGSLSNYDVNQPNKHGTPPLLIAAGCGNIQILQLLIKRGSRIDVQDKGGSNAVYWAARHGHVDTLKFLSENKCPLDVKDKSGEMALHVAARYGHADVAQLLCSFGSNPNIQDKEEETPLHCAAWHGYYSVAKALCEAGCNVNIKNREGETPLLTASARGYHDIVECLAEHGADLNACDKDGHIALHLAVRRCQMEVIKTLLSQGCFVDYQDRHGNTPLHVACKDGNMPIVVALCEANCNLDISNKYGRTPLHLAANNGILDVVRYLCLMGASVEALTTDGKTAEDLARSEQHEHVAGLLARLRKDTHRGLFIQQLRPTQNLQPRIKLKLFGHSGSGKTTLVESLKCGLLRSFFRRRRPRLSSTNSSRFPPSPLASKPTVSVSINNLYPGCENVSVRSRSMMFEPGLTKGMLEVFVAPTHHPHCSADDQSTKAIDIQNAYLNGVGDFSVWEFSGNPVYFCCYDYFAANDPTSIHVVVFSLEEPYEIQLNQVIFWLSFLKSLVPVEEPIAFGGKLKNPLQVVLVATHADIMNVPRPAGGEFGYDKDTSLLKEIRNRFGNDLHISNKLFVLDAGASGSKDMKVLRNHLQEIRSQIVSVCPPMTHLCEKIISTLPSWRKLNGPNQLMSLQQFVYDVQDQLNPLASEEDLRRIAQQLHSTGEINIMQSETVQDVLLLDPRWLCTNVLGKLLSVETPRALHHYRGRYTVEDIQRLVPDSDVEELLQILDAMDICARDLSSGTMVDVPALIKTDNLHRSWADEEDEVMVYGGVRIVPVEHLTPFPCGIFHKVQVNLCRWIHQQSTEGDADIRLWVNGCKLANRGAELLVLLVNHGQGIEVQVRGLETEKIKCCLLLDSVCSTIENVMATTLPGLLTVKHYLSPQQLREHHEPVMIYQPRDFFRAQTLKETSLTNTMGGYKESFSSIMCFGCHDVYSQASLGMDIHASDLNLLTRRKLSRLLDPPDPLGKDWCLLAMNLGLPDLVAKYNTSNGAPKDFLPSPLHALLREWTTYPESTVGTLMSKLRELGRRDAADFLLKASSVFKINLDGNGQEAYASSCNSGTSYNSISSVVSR
smiles,measurement,setting,value
O=c1cc(N2CCNCC2)oc2c(-c3ccccc3)cccc12,residual activity,[1],82%
same,residual activity,[2],98%
same,residual activity,[3],102%
same,residual activity,[4],70%
same,residual activity,[5],134%
same,residual activity,[6],141%
same,residual activity,[7],69%
O=C(O)/C=C/c1cc(Br)c(Br)c(Br)c1Br,residual activity,[1],62%
same,residual activity,[2],91%
same,residual activity,[3],39%
same,residual activity,[8],98%
same,residual activity,[4],68%
same,residual activity,[9],93%
same,residual activity,[10],95%
same,residual activity,[5],93%
same,residual activity,[6],76%
same,residual activity,[7],79%
Nc1nc(Nc2ccc(S(N)(=O)=O)cc2)nn1C(=O)c1c(F)cccc1F,residual activity,[1],96%
same,residual activity,[2],97%
same,residual activity,[3],77%
same,residual activity,[8],68%
same,residual activity,[4],25%
same,residual activity,[7],77%
CCN(CC)CCNC(=O)c1c(C)[nH]c(/C=C2\C(=O)Nc3ccc(Cl)cc32)c1C,residual activity,[1],31%
same,residual activity,[2],63%
same,residual activity,[3],16%
same,residual activity,[8],68%
same,residual activity,[4],24%
same,residual activity,[10],44%
same,residual activity,[5],52%
same,residual activity,[6],68%
same,residual activity,[7],3%
NC(=O)Nc1sc(-c2ccc(F)cc2)cc1C(N)=O,residual activity,[1],70%
same,residual activity,[2],95%
same,residual activity,[3],64%
same,residual activity,[8],96%
same,residual activity,[4],78%
same,residual activity,[10],40%
same,residual activity,[7],69%
COc1cc2nccc(Oc3ccc(NC(=O)Nc4cc(C)on4)c(Cl)c3)c2cc1OC,residual activity,[1],69%
same,residual activity,[8],99%
same,residual activity,[4],104%
same,residual activity,[9],1%
same,residual activity,[10],0%
same,residual activity,[5],100%
same,residual activity,[6],148%
Cn1sc(=O)n(Cc2ccccc2)c1=O,residual activity,[1],80%
same,residual activity,[2],97%
same,residual activity,[3],99%
same,residual activity,[8],100%
same,residual activity,[4],90%
same,residual activity,[9],78%
same,residual activity,[10],90%
same,residual activity,[6],81%
CC(C)(C)n1nc(Cc2cccc3ccccc23)c2c(N)ncnc21,residual activity,[1],88%
same,residual activity,[2],96%
same,residual activity,[3],106%
same,residual activity,[8],85%
same,residual activity,[4],107%
same,residual activity,[9],75%
same,residual activity,[10],29%
same,residual activity,[5],108%
same,residual activity,[6],119%
same,residual activity,[7],120%
CSc1nc(-c2ccc(F)cc2)c(-c2ccnc(NC(C)c3ccccc3)c2)[nH]1 (stereo not drawn),residual activity,[1],96%
same,residual activity,[2],101%
same,residual activity,[3],95%
same,residual activity,[8],137%
same,residual activity,[4],100%
same,residual activity,[9],98%
same,residual activity,[10],93%
N#C/C(=C\c1ccc(O)c(O)c1)C(=O)NCc1ccccc1,residual activity,[8],69%
same,residual activity,[4],88%
same,residual activity,[9],119%
O=C1NC(=O)C(c2c[nH]c3ccccc23)=C1c1c[nH]c2ccccc12,residual activity,[3],58%
same,residual activity,[7],67%
COc1ccc(COc2ccc(Cc3cnc(N)nc3N)cc2OC)cc1,residual activity,[1],82%
same,residual activity,[9],112%
same,residual activity,[5],115%
same,residual activity,[6],139%
same,residual activity,[7],112%
O=C(Nc1ccc(Cl)cc1)c1ccccc1NCc1ccncc1,residual activity,[3],119%
same,residual activity,[8],74%
same,residual activity,[10],36%
same,residual activity,[7],99%
COc1cc2c(cc1OC)-c1n[nH]c(Nc3cccc(F)c3)c1C2,residual activity,[2],99%
same,residual activity,[3],107%
same,residual activity,[8],109%
same,residual activity,[4],132%
same,residual activity,[6],136%
NCCNc1ncc(C(N)=O)c(Nc2cccc(C(F)(F)F)c2)n1,residual activity,[8],73%
same,residual activity,[4],66%
COc1ccc(CNC(=O)Nc2ncc([N+](=O)[O-])s2)cc1,residual activity,[2],102%
same,residual activity,[3],104%
same,residual activity,[5],100%
same,residual activity,[6],80%
O=C1Cc2c([nH]c3ccc(Br)cc23)-c2ccccc2N1,residual activity,[5],97%
same,residual activity,[6],83%
same,residual activity,[7],76%
COc1ccc(Cl)cc1NC(=O)Nc1cc(C)nc2ccccc12,residual activity,[1],66%
same,residual activity,[9],83%
same,residual activity,[10],39%
same,residual activity,[5],94%
same,residual activity,[7],97%
Nc1nccc(-c2c(-c3ccc(F)cc3)ncn2C2CCNCC2)n1,residual activity,[5],129%
same,residual activity,[6],83%
Cc1cc(C)c(/C=C2\C(=O)Nc3ccccc32)[nH]1,residual activity,[7],26%
Nc1ncnc2[nH]nc(Nc3ccc(F)cc3)c12,residual activity,[2],99%
same,residual activity,[3],100%
same,residual activity,[8],107%
same,residual activity,[4],96%
same,residual activity,[9],95%
same,residual activity,[10],92%
same,residual activity,[7],45%
O=C1Nc2ccccc2/C1=C\c1c(Cl)[nH]c2ccccc12,residual activity,[1],83%
same,residual activity,[5],119%
same,residual activity,[7],83%
NC(=O)c1ccc(-c2nc(-c3ccc4c(c3)OCCO4)c(-c3ccccn3)[nH]2)cc1,residual activity,[1],78%
same,residual activity,[9],98%
same,residual activity,[10],97%
same,residual activity,[5],93%
same,residual activity,[6],97%
same,residual activity,[7],89%
N#C/C(=C1/Nc2ccccc2S1)c1ccnc(NCCc2cccnc2)n1,residual activity,[6],78%
same,residual activity,[7],60%
O=c1c(-c2ccc(F)cc2)c(-c2ccncc2)[nH]n1-c1ccc(Cl)cc1,residual activity,[8],122%
same,residual activity,[10],36%
same,residual activity,[6],99%
O=C1C(Cl)=C(N2C(=O)CCC2=O)C(=O)c2ccccc21,residual activity,[1],90%
same,residual activity,[9],89%
same,residual activity,[6],85%
CCCCc1c(-c2ccc(O)cc2)[nH]c2nccnc12,residual activity,[2],89%
same,residual activity,[3],96%
same,residual activity,[9],71%
same,residual activity,[10],36%
same,residual activity,[7],77%
CN([C@@H](Cc1ccc(OS(=O)(=O)c2cccc3cnccc23)cc1)C(=O)N1CCN(c2ccccc2)CC1)S(=O)(=O)c1cccc2cnccc12,residual activity,[5],135%
same,residual activity,[6],115%
same,residual activity,[7],117%
COc1ccc(-c2cnc3c(-c4ccsc4)cnn3c2)cc1,residual activity,[8],84%
same,residual activity,[4],100%
same,residual activity,[5],145%
same,residual activity,[6],129%
same,residual activity,[7],95%
O=c1cc(N2CCOCC2)oc2c(-c3ccccc3)cccc12,residual activity,[4],76%
same,residual activity,[5],134%
same,residual activity,[6],130%
O=S(=O)(NCCNC/C=C/c1ccc(Br)cc1)c1cccc2cnccc12,residual activity,[4],100%
O=C1NC(=O)C(c2cn(CCCn3ccnc3)c3ccccc23)=C1Nc1ccccc1,residual activity,[8],100%
same,residual activity,[4],79%
same,residual activity,[5],120%
same,residual activity,[6],124%
O=C(c1cc2cc(O)ccc2[nH]1)c1cc2cc(O)ccc2[nH]1,residual activity,[3],73%
same,residual activity,[8],70%
same,residual activity,[4],59%
same,residual activity,[5],120%
same,residual activity,[6],122%
same,residual activity,[7],13%
CCOc1nc(NC(=O)Cc2cc(OC)ccc2OC)cc(N)c1C#N,residual activity,[8],138%
O=C(Nc1nc2ccccc2n1CCN1CCOCC1)c1cccc([N+](=O)[O-])c1,residual activity,[1],73%
same,residual activity,[9],110%
same,residual activity,[10],112%
same,residual activity,[7],104%
